The source of these data is the antibiotic and cytotoxicity screens of Wong et al. (2023).

The whole screen tested about 39,000 compounds, of which about 1,500 (3.8%) were called active. Only a selection was taken, and actives are over-represented in it overall.

In this test the test system is HSkMC (human skeletal muscle cells). The test is described as follows: cytotoxicity call (relative viability < 0.9). The note with it: 10 µM.
For the compound `C[C@H](CO)N1C[C@H](C)[C@H](CN(C)S(C)(=O)=O)Oc2ccc(NC(=O)C3CCCCC3)cc2CC1=O`, the cytotoxicity call is “inactive”.
On to `COc1ccc(S(=O)(=O)Nc2ccc3c(c2)C(=O)N([C@@H](C)CO)C[C@@H](C)[C@H](CN(C)C(=O)Nc2ccc(F)cc2)OCCCC[C@@H](C)O3)cc1`, for which the cytotoxicity call is “inactive”.
Turning to `C[C@H](CO)N1C[C@H](C)[C@H](CN(C)Cc2ccc(Oc3ccccc3)cc2)Oc2ccc(NS(=O)(=O)c3ccccc3)cc2C1=O`, the cytotoxicity call is “inactive”.
The entry for `COc1ccc(NC(=O)Nc2cccc3c2O[C@@H](CN(C)S(C)(=O)=O)[C@@H](C)CN([C@H](C)CO)C3=O)cc1` is “inactive”; for `O=C(CCCCCCC(=O)Nc1ccc([C@H]2O[C@@H](CN3CCCCCCC3)C[C@H](c3ccccc3)O2)cc1)NO` it is “inactive”; for `COC(=O)[C@@H](Cc1ccc(-n2cc(-c3ccc(C(=O)NO)s3)nn2)cc1)N1CC2=C[C@H](C3CC3)n3c(=O)n(C)c(=O)n3[C@@H]2[C@H]1[C@H](O)Cc1ccccc1` it is “inactive”.
Take `C=C1C=[N+]([O-])N(c2ccc(C(=O)O)cc2)N1`: the cytotoxicity call was “inactive”.
Turning to `COc1ccc(NC(=O)Nc2ccc3c(c2)C(=O)N([C@@H](C)CO)C[C@H](C)[C@H](CN(C)Cc2ccc4c(c2)OCO4)OCCCC[C@@H](C)O3)cc1`, the cytotoxicity call was “inactive”.
For the compound `COc1ccccc1C#Cc1ccc2c(c1)O[C@H](CN(C)Cc1cccnc1)[C@H](C)CN([C@H](C)CO)S2(=O)=O`, the cytotoxicity call is “inactive”.
For `COCCCNc1ncnc(N)c1[N+](=O)[O-]`, the cytotoxicity call was “inactive”.
Take `COc1cc([C@@H]2c3cc4c(cc3[C@@H](O[C@@H]3O[C@@H]5CO[C@@H](C)O[C@H]5[C@H](O)[C@H]3O)[C@@H]3COC(=O)[C@@H]23)OCO4)cc(OC)c1O`: the cytotoxicity call is “inactive”.
The entry for `O=C(C[C@H]1C[C@H]2c3cc(NS(=O)(=O)c4ccc(F)cc4)ccc3O[C@H]2[C@@H](CO)O1)NCc1ccc(Oc2ccccc2)cc1` is “active”.
Turning to `CCOC(=O)[C@H]1C/C=C/C[C@H](C(=O)OCC)C(=O)O[C@H]2[C@@H](OC)O[C@H](COC(=O)NCCCCCC(=O)NO)[C@@H](OC(=O)Nc3ccccc3)[C@@H]2OC1=O`, the cytotoxicity call is “inactive”.
For `C[C@@H]1CCCCO[C@@H](CN(C)Cc2ccc(Cl)c(Cl)c2)[C@@H](C)CN([C@H](C)CO)C(=O)c2cc(NC(=O)Cc3ccccc3)ccc2O1`, the cytotoxicity call was “active”.
For the compound `C[C@H](CO)N1C[C@H](C)[C@@H](CN(C)Cc2ccc(C(=O)O)cc2)Oc2c(NC(=O)Nc3cccc4ccccc34)cccc2C1=O`, the cytotoxicity call is “inactive”.
With `C[C@@H]1CN([C@H](C)CO)C(=O)c2cc(NS(=O)(=O)c3ccccc3)ccc2O[C@@H](C)CCCCO[C@H]1CN(C)S(=O)(=O)c1ccc(Cl)cc1`, the cytotoxicity call is “active”.
On to `Cc1noc(C)c1NC(=O)Nc1ccc2c(c1)CC(=O)N([C@@H](C)CO)C[C@H](C)[C@H](CN(C)C(=O)Nc1ccc(C(F)(F)F)cc1)O2`, for which the cytotoxicity call is “inactive”.
For `CCOc1ccc(C(=O)Nc2ccc(N3CCN(C(=O)c4cccs4)CC3)c(Cl)c2)cc1Br`, the cytotoxicity call is “inactive”.
The entry for `C[C@H]1CN([C@@H](C)CO)C(=O)c2cc(NC(=O)Nc3ccc(F)cc3)ccc2O[C@@H]1CN(C)CC1CCCCC1` is “inactive”; for `C[C@@H]1CCN(C(=O)[C@H](CCCNC(=N)N)NS(=O)(=O)c2cccc3c2NC[C@H](C)C3)[C@@H](C(=O)O)C1` it is “inactive”; for `CN1C(=O)c2cc(NC(=O)Cc3cccs3)ccc2OC[C@@H]2O[C@H](CC(=O)NCCc3ccncc3)CC[C@H]21` it is “inactive”.
Turning to `C[C@H](CO)N1C[C@H](C)[C@@H](CN(C)Cc2ccc(-c3ccccc3)cc2)Oc2ccc(NC(=O)Nc3ccc(C(F)(F)F)cc3)cc2CC1=O`, the cytotoxicity call is “active”.
With `NCC[C@@H]1CC[C@@H](NC(=O)C2CCCCC2)[C@@H](CO)O1`, the cytotoxicity call is “inactive”.
With `COc1ccc(NC(=O)N(C)C[C@@H]2Oc3ccc(NS(=O)(=O)c4c(C)noc4C)cc3C(=O)N([C@@H](C)CO)C[C@@H]2C)cc1` the entry was “inactive”.
With `C[C@H]1CN([C@@H](C)CO)C(=O)c2cccc(NC(=O)Nc3ccc(F)cc3)c2O[C@H]1CN(C)C(=O)Nc1cccc2ccccc12` the entry was “inactive”.
Take `C[C@H]1CCCCO[C@H](CN(C)S(=O)(=O)c2cn(C)cn2)[C@@H](C)CN([C@@H](C)CO)C(=O)c2cc(NC(=O)Nc3ccc(C(F)(F)F)cc3)ccc2O1`: the cytotoxicity call was “inactive”.
Regarding `C[C@H]1CN([C@@H](C)CO)C(=O)Cc2cc(NS(C)(=O)=O)ccc2O[C@H]1CN(C)S(C)(=O)=O`, the cytotoxicity call is “inactive”.
With `C[C@H](CO)N1C[C@H](C)[C@@H](CN(C)Cc2ccc(C(F)(F)F)cc2)Oc2ccc(NC(=O)Cc3cn(C)c4ccccc34)cc2C1=O`, the cytotoxicity call was “inactive”.
Take `CC(C)(C)[S@](=O)N1Cc2cc(C(=O)N[C@H]3CCN(Cc4ccccc4)C3)nc(-c3cccc(-c4cccnc4)c3)c2[C@@H]1CCO`: the cytotoxicity call is “inactive”.
Turning to `C[C@H](CO)N1C[C@H](C)[C@H](CN(C)Cc2ccc(-c3ccccc3)cc2)Oc2ccc(NC(=O)Nc3ccc(C(F)(F)F)cc3)cc2C1=O`, the cytotoxicity call is “active”.
On to `CO[C@@H]1[C@H](O[P@@](=O)(OC[C@H]2O[C@@H](n3cnc4c(N)ncnc43)C[C@@H]2O)SCOC(=O)OC(C)C)[C@@H](CO)O[C@H]1n1ccc(=O)[nH]c1=O`, for which the cytotoxicity call was “inactive”.
In the case of `Cc1ccc(-n2nc(C(C)(C)C)cc2NC(=O)Nc2ccc(OCCN3CCOCC3)c3ccccc23)cc1`, the cytotoxicity call was “active”.
With `COc1ccc(NC(=O)Nc2ccc3c(c2)CC(=O)N([C@H](C)CO)C[C@@H](C)[C@H](CN(C)C(=O)Nc2cccc4ccccc24)O3)cc1`, the cytotoxicity call was “inactive”.
As to `OC[C@@H]1CC[C@@H]2O[C@H](CCc3ccc(C#CCc4ccccc4)cc3)[C@H](n3cc(-c4ccccc4)nn3)C[C@@H]2O1`, the cytotoxicity call was “inactive”.
Turning to `C[C@@H]1CN([C@H](C)CO)C(=O)c2cc(NC(=O)Nc3cccc4ccccc34)ccc2O[C@H]1CN(C)CC1CCCCC1`, the cytotoxicity call is “inactive”.
Regarding `C[C@@H]1CN([C@@H](C)CO)S(=O)(=O)c2ccc(-c3cncnc3)cc2O[C@H]1CN(C)C(=O)C1CCCCC1`, the cytotoxicity call is “inactive”.
Consider `C[C@@H]1CCCCO[C@@H](CN(C)C(=O)Nc2cccc3ccccc23)[C@@H](C)CN([C@@H](C)CO)C(=O)c2cc(NC(=O)Nc3ccc(C(F)(F)F)cc3)ccc2O1`, for which the cytotoxicity call is “active”.
Take `C[C@@H]1CCCCO[C@@H](CN(C)S(=O)(=O)c2ccc(Cl)cc2)[C@@H](C)CN([C@@H](C)CO)C(=O)c2cc(NC(=O)Nc3cccc4ccccc34)ccc2O1`: the cytotoxicity call is “inactive”.
Turning to `C[C@@H]1CN([C@H](C)CO)C(=O)c2cc(C#CC3(O)CCCC3)cnc2O[C@H]1CN(C)C(=O)Cc1ccccc1`, the cytotoxicity call was “inactive”.
The entry for `C[C@@H]1CN([C@@H](C)CO)C(=O)Cc2cc(NC(=O)Nc3ccc4c(c3)OCO4)ccc2O[C@H]1CN(C)Cc1ccc(-c2ccccc2)cc1` is “inactive”; for `C[C@@H]1CN([C@@H](C)CO)C(=O)c2cccc(NC(=O)Nc3cccc4ccccc34)c2O[C@@H]1CN(C)Cc1ccc(Cl)c(Cl)c1` it is “inactive”.
For the compound `C[C@H]1CN([C@@H](C)CO)C(=O)c2cc(NC(=O)NC3CCCCC3)ccc2O[C@@H]1CN(C)Cc1ccc(-c2ccccc2)cc1`, the cytotoxicity call is “inactive”.
Turning to `COC(=O)c1cccnc1`, the cytotoxicity call was “inactive”.
As for `Oc1cccc2ccccc12`, the cytotoxicity call is “active”.
The entry for `CC(=O)N(C)C[C@H]1Oc2ncc(C#CC(C)(C)O)cc2C(=O)N([C@H](C)CO)C[C@H]1C` is “inactive”.
Regarding `C[C@H](CO)N1C[C@H](C)[C@H](CN(C)S(C)(=O)=O)Oc2ccc(NC(=O)Nc3ccc4c(c3)OCO4)cc2CC1=O`, the cytotoxicity call was “inactive”.
For `Cc1ccc(S(=O)(=O)Nc2cccc3c2O[C@H](CN(C)C(=O)Nc2cccc4ccccc24)[C@@H](C)CN([C@H](C)CO)C3=O)cc1`, the cytotoxicity call is “inactive”.
`COC1(NC(=O)C(C(=O)[O-])c2ccc(O)cc2)C(=O)N2C(C(=O)[O-])=C(CSc3nnnn3C)COC21.[Na+].[Na+]` (stereo unspecified): the cytotoxicity call was “inactive”.
Turning to `Cc1noc(C)c1NC(=O)Nc1ccc2c(c1)C(=O)N([C@@H](C)CO)C[C@@H](C)[C@H](CN(C)C(=O)NC1CCCCC1)OCCCC[C@H](C)O2`, the cytotoxicity call is “inactive”.
`C[C@H](CO)N1C[C@H](C)[C@@H](CN(C)C(=O)CN(C)C)Oc2cc(-c3cncnc3)ccc2S1(=O)=O`: the cytotoxicity call is “inactive”.
For the compound `COc1ccc2c3c([nH]c2c1)[C@H](CO)N(CC1CCCC1)C[C@]13CCN(CC1)C(=O)c1ccc(cc1)F`, the cytotoxicity call is “active”.
With `CN1CCN(C(=O)C[C@@H]2CC[C@@H]3[C@H](COc4ccc(NC(=O)C5CCCCC5)cc4C(=O)N3C)O2)CC1`, the cytotoxicity call was “inactive”.
With `C[C@@H]1CN([C@@H](C)CO)C(=O)c2cc(NC(=O)c3ccccc3)ccc2O[C@@H](C)CCCCO[C@@H]1CN(C)Cc1ccccc1` the entry was “inactive”.
Take `CN(C)CCOc1ccc(C(=C(CCCl)c2ccccc2)c2ccccc2)cc1.O=C(O)CC(O)(CC(=O)O)C(=O)O`: the cytotoxicity call was “active”.
Regarding `C[C@H]1CN([C@@H](C)CO)S(=O)(=O)c2ccc(C#Cc3ccncc3)cc2O[C@@H]1CN(C)C(=O)Nc1ccc2c(c1)OCO2`, the cytotoxicity call is “inactive”.
The entry for `C[C@H](CO)N1C[C@H](C)[C@H](CN(C)C(=O)Nc2cccc3ccccc23)Oc2c(NS(=O)(=O)c3ccc(F)cc3)cccc2C1=O` is “active”; for `Cc1[nH]c(/C=C2\C(=O)Nc3ccc(S(=O)(=O)Cc4c(Cl)cccc4Cl)cc32)c(C)c1C(=O)N1CCC[C@@H]1CN1CCCC1` it is “active”; for `C[C@H](CO)N1C[C@H](C)[C@@H](CN(C)Cc2ccccc2C(F)(F)F)OCc2ccccc2-c2c(n(C)c3ccccc23)C1=O` it is “active”.
Regarding `COc1ccc(NC(=O)Nc2ccc3c(c2)C(=O)N([C@H](C)CO)C[C@H](C)[C@H](CN(C)Cc2ccc(C(F)(F)F)cc2)O3)cc1`, the cytotoxicity call is “inactive”.
With `C[C@@H]1CN([C@@H](C)CO)C(=O)c2cc(NC(=O)Nc3ccc(F)cc3)ccc2O[C@@H](C)CCCCO[C@H]1CN(C)CC1CCCCC1`, the cytotoxicity call was “inactive”.
